# Shown are actives, neighbours in structure and some others; about 14% of the full set was active somewhere.
# Pf growth 48h: inhibits P. falciparum growth in the first generation, 48 h. AID 504832. P. falciparum luciferase growth in erythrocytes, 48 h. 310,000 compounds, 5.9% hits. Potency, µM (titrated, usually from 28.7 µM), inactives show at the top dose activity change, negative = inhibition, hits mostly inhibitors; also: potency is read from the fitted curve at half-maximal effect
#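 Luciferase-expressing P. falciparum in infected erythrocytes (2% hematocrit, 0.1% parasitemia final) in RPMI 1640/0.5% Albumax were exposed to compound for 48 hours at 37 C, 5% CO2; growth read as luminescence.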
# HCMV inh: human cytomegalovirus inhibition; HFF cells, HCMV-luciferase reporter, 72 h; stronger effect = lower value; activity change, negative = inhibition, % at 57.5 µM; 410,000 compounds, 4.5% hits; in the data active = activity change below about -60%; inconclusive = no clear call, values can overlap the other calls; inactive = above about -39%
#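 Compounds were evaluated in HFFs infected with an HCMV luciferase reporter virus (MOI 1 PFU/cell). Luciferase in lysates collected 72 h post infection served as the replication measure.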
# Pf growth 96h: inhibits malaria parasite growth, 96 h. P. falciparum luciferase reporter growth, 96 h. Potency, µM (doses to about 28.7 µM), for the others: top-dose activity change, negative = inhibition, actives largely listed as inhibitors. 320,000 compounds, 6.9% hits. AID 504834; also: potency is read from the fitted curve at half-maximal effect
#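 Luminescence readout: decreased luciferase signal marks inhibited growth of reporter-expressing P. falciparum in infected red cells (2% hematocrit, 0.05% parasitemia final), exposed to compound two generations (96 h, 37 C, 5% CO2).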
# Sm TGR block: blocks Schistosoma mansoni thioredoxin glutathione reductase. Q962Y6. purified TGR, DTNB reduction, TNB absorbance 405 nm. Potency, µM (highest dose often 114 µM), inactives show at the highest dose activity change, negative = inhibition, usual class: inhibitors. 360,000 compounds, 3% hits; also: potency is read from the fitted curve at half-maximal effect; nearly all actives have a fitted effect of over 60% in size
#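 First, TGR (20 nM dispensed) and NADPH were mixed with compound. Second, a 15 min room-temperature incubation followed. Third, further NADPH and then DTNB were added to start the reaction. Finally, TNB absorbance was monitored kinetically.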
# FBPA Giardia inh: Giardia lamblia aldolase inhibition; AID 2451; A8B2U2; purified Giardia FBPA; 290,000 compounds, 0.71% hits; Potency, µM (highest dose often 59.6 µM), inactives show top-dose activity, negative = inhibition, actives largely listed as inhibitors; also: potency is read from the fitted curve at half-maximal effect; nearly all actives have a fitted effect of over 55% in size
# Target sequence (A8B2U2 whole entry, looked up): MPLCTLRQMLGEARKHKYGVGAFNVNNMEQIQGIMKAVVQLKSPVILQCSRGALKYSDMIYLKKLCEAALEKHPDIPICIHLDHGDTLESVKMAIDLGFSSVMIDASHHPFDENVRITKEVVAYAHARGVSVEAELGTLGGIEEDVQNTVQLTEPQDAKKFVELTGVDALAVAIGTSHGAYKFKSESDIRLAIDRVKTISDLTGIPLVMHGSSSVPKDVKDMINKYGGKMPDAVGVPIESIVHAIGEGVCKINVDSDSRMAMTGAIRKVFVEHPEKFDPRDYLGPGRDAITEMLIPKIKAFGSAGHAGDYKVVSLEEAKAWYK
#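 Giardia FBPA (40 nM reagent) was preincubated 10 min at RT with compound (up to 57.5 uM final), then substrate plus GAPDH/TPI/NAD/arsenate coupling system with diaphorase/resazurin was added; resorufin fluorescence (525/598 nm) was read after 20 min.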
# * hit, by the source's call; i = inactive; ? = inconclusive; · = not tested or not shown; [ ] = another dose, or the depositor's remark. Unless noted, calls follow the shape of the dose curve; as a rule, active = well fitted curve in the direction sought with a large enough effect; inconclusive = small, poorly fitted or top-dose-only effect, or another doubt; inactive = no such curve, though single readings can be large; an effect the other way counts as inactive or inconclusive. % is scaled to controls: 0 for no effect and ±100 for the full control effect.
SMILES,Pf growth 48h,HCMV inh,Pf growth 96h,Sm TGR block,FBPA Giardia inh
Nc1nonc1C(=O)NCCNCc1cc(Br)ccc1OCc1ccccc1F,3.3µM*,-62*,?,-3%,-21%
CCCC12CN3CC(CCC)(CN(C1)C3c1ccccn1)C2=O (centres undefined),9.3µM*,32,·,0%,15%
Cc1ccc(S(=O)(=O)N(C)c2ccc(OC(=O)c3ccc(=O)[nH]c3)cc2)cc1,28%,1,-21%,-2%,0%
FC(F)(F)c1cc(-c2ccco2)nc(NCc2cccs2)n1,-10%,46,?,20µM*,-2%
[O-]c1ccccc1-[n+]1c(-c2ccccc2)cc(-c2ccccc2)cc1-c1ccccc1,1.3µM*,-97*,0.33µM*,5%,·
CC(C)(C)CC(=O)Nc1nnc2n1CCS2,·,-7,·,10%,·
COc1cc(/C=N/NC(=S)NC2CC3CC2C2C=CCC32)ccc1O (centres undefined),8.3µM*,?,?,8%,-9%
CCCCN(C)C(=O)c1cccc(OC2CCN(CC(C)(C)C)CC2)c1,?,13,13µM*,-4%,13%
O=C(CSc1nnc(-c2ccccc2)c(-c2ccccc2)n1)NCCc1ccccc1,·,-15,·,-5%,·
CC(C)C[C@H]1C(=O)N2CCC[C@H]2[C@]2(O)O[C@](NC(=O)[C@@H]3C=C4c5cccc6[nH]c(Br)c(c56)C[C@H]4N(C)C3)(C(C)C)C(=O)N12,·,·,·,·,-25%
CC(=O)Nc1sc(N/N=C/c2ccc(N(C)C)cc2)nc1-c1ccc(C)cc1,2.1µM*,71,4.7µM*,1%,-17%
O=[N+]([O-])c1ccccc1-c1ccc(C(=S)N2CCCC2)o1,i,92,-187%,-5%,16µM*
CCCCN(C=O)c1c(CC)nc2ccc(C(=O)NCc3cccs3)cn12,·,27,·,·,·
O=C1NC2(CCCCCC2)C(=O)N1Cc1ccccc1Cl,5%,-22,3%,18%,4%
Cc1ccccc1-[n+]1c(-c2ccccc2)cc(-c2ccccc2)cc1-c1ccccc1,0.33µM*,-96*,0.19µM*,-10%,·
COc1ccc(-c2csc(N(CC3CCCO3)C(=O)c3cccs3)n2)cc1 (centres undefined),·,20,-4%,4%,0%
CC12CCC(C(=O)N(CCCN3CCN(Cc4ccccc4)CC3)C1=O)C2(C)C (centres undefined),2%,-90*,19%,-3%[57.1 µM],-18%
Cc1ccc(-n2ncc3c2CC(C)(C)CC3NC(=O)CCc2cccnc2)cc1 (centres undefined),-11%,·,12µM*,0%,·
O=C(Nc1ccc2nc3n(c(=O)c2c1)CCCCC3)c1cc([N+](=O)[O-])ccc1F,4%,-72*,?,-10%,·
Cc1ccc(F)c(S(=O)(=O)NC(=O)C2(C)CCN2C(=O)Cc2ccc(-c3ccccc3)cc2)c1 (centres undefined),·,-15,·,·,·
Cc1nnsc1S(=O)c1ccc(Cl)cc1 (centres undefined),·,?,1.7µM*,-3%,2%
O=S(=O)(CCc1ccccc1)c1nnnn1C1CCCCC1,·,·,·,·,0%
N=C(N)SCc1nc2ccccc2c(=O)n1-c1ccccc1Cl,21%,30,?,7%,-9%
COc1ccccc1[As](=O)(O)CC(O)COc1ccc(Cl)cc1Cl (centres undefined),?,-18,?,40µM*,8%
OC[C@@H]1CN(Cc2ccncc2)C[C@H](n2cnc3c(NC4CCCC4)ncnc32)O1,·,-3,·,·,·
SMILES,Pf growth 48h,HCMV inh,Pf growth 96h,Sm TGR block,FBPA Giardia inh
O=[N+]([O-])c1ccc(N/N=C/c2sc(N3CCOCC3)nc2-c2ccccc2)c(S(=O)(=O)Nc2ccccc2Cl)c1,1.5µM*,?,?,0%,0%
Cc1ccc(NC(=O)CN(C)C(=O)COC(=O)C2=COCCO2)cc1,?,-14,17%,-1%,·
COc1ccc(-c2cc(C(F)(F)F)nc(N3CCN(c4ccc(F)cc4)CC3)n2)cc1OC,·,32,·,9%,16%
O=C(/C=C/c1ccc(Cl)c(Cl)c1)NCc1ccco1,-27%,-11,1.9µM*,-7%,1%
CCC(C)NC(=O)c1c(-c2ccccc2)c(-c2ccccc2)nn(C)c1=O (centres undefined),·,28,·,-4%,·
CCNC(=O)/C(C#N)=C/c1c(N2CCN(c3ccc(OC)cc3)CC2)nc2c(C)cccn2c1=O,?,-20,?,-5%,-8%
CCOc1cc(C=C(C#N)C#N)ccc1Oc1ccc([N+](=O)[O-])cn1,1%,11,6%,·,?
OC(c1ccccc1)(c1nc(-c2ccccc2)cs1)C(F)(F)F (centres undefined),·,-24,·,·,·
O=[N+]([O-])c1ccc(N/N=C/c2sc(N3CCOCC3)nc2-c2ccccc2)c(S(=O)(=O)Nc2ccc(Cl)cc2)c1,?,-88*,?,·,-6%
Cc1csc(CN(C)C(=O)CC2C(=O)NCCN2Cc2ccc(F)cc2Cl)n1 (centres undefined),2%,-32,75%,13µM*,·
Cc1cc(C)c(C(=O)CSC2=NC(N)=C(C#N)C3(CCCCC3)C2C(N)=O)cc1C (centres undefined),·,-67*,?,-21%,-7%
CCCCNC(=O)c1ccc(NC(C)=O)c(Cl)c1,0%,-12,?,-9%,7%
Cc1cc(SC#N)cc(C)c1NC(=O)CCl,-11%,-83*,58%,14µM*,-8%
CCn1cc(C(=O)NCCCOC)c(=O)c2cc(S(=O)(=O)N(C)C3CCCCC3)ccc21,?,-36,-23%,1%,14%
COC(=O)Cn1nc(C)c2c(C)n(-c3ccccc3)nc2c1=O,·,11,·,-5%,·
Cc1ccc(S(=O)(=O)N2CCC(=O)N([C@H](COCc3ccc(Cl)c(Cl)c3)Cc3ccccc3)CC2)cc1,·,-20,·,·,·
OCCCNc1nc(-c2ccccc2)c2cc(Br)ccc2n1,-9%,-6,1.7µM*,-25%,2%
CC(C)Cc1nc(N2CCCCC2)c(C#N)c2c1CCC2,40%,24,10µM*,0%,-17%
COc1ccc(Cn2c3nc4ccccc4nc3c3c(=O)n(Cc4ccco4)cnc32)cc1,9.3µM*,·,1%,16µM*,-6%
Cc1csc(CNC(=O)CC2C(=O)NCCN2Cc2ccc(F)cc2Cl)n1 (centres undefined),2%,72,-2%,7%,·
COC(=O)c1ccc(C23CC4(C2)[C@H](CN(Cc2cccnc2)[C@@H]4c2ccccc2)C3c2ccc(C(F)(F)F)cc2)cc1 (some centres undefined),2.9µM*,-14,3.3µM*,17%,0%
COc1ccc(C)cc1-n1nnnc1SCC(=O)NC1CCCC1,?,-14,44%,-6%,·
OCCN1CCN(CC(O)COC(c2ccc(F)cc2)c2ccc(F)cc2)CC1 (centres undefined),-34%,-16,-29%,-20%,?

# Screens as filed in PubChem.
